# Compounds with a hit are over-represented: about 3.3% of the library has one in this group of screens.
# FXN GAA850 act – increases GAA850 frataxin promoter reporter activity; HEK293 lucGAA850 FXN promoter luciferase reporter, 24 h; percent of 10 µM SAHA response; activation, % at 6 µM; 360,000 compounds, 0.56% hits; AID 540364;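 active = activation above the average of all compounds screened plus 3 SD, cutoff fixed separately per campaign, cut at about 7.5% in these data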;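 note: 0% = DMSO wells and 100% = 10 µM SAHA wells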
# Wnt act – activates Wnt/beta-catenin signaling in a reporter cell assay; activation, % at 9.35 µM; activator, plate reader; 300,000 compounds, 1.2% hits; AID 743398; in the data active = activation above about 30%, passing the limit was not always enough; inconclusive = no clear call, values can overlap the other calls;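 note: 0% = neutral control wells and 100% = positive control wells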
# MITF act – MITF TRPM1 promoter activation in melanoma cells; SK-MEL-5 TRPM1-promoter luciferase, 24 h; % of positive control, neutral wells = 0; activation, % at 12.5 µM; AID 588334; 300,000 compounds, 0.75% hits;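 active = mean activation of at least 80% with every replicate also reaching 80%; inconclusive = mean reaches 80% but some replicate falls short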;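 note: 0% = neutral control wells and 100% = parthenolide positive control wells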
# esBAF inh – SWI/SNF esBAF complex inhibition | mouse ES cells, Bmi1-luciferase knock-in reporter, 24 h; 100% = twice the neutral-well signal | reporter increase, % at 12.5 µM | 350,000 compounds, 2% hits; in the data active = activation above about 40%; inconclusive = no clear call, values can overlap the other calls;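 note: 0% = median of the plate's neutral control wells and 100% = double that signal; a rise in the Bmi1 reporter signal indicates esBAF inhibition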
# Statin myotox sup – suppression of simvastatin myotoxicity; rescue of ATP level, % at 7.49 µM; 330,000 compounds, 0.78% hits; C2C12 myotubes + simvastatin, ATP luminescence, 48 h; scaled: DMSO 0, geranylgeraniol control 100;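 active = mean ATP rescue above about 67%, or every replicate alone reaching that limit, limit read from the data, passing the limit was not always enough; inconclusive = no clear call, values can overlap the other calls; inactive = mean under the limit and some replicate under it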;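 note: myotubes were challenged with 10 µM simvastatin during compound exposure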
# Starred values were filed as active, the others as inactive; ? = inconclusive; nt = no result shown; ! = a repeat was not active.
SMILES,FXN GAA850 act,Wnt act,MITF act,esBAF inh,Statin myotox sup
COc1ccccc1CNC(=O)c1cc(-c2ccccc2)nn1Cc1cc(C)no1,-1,3,8,9,-13
CN1CCN(c2ccc(NC(=O)c3ccc(-c4ccccc4F)o3)cc2)CC1,4,49*,27,-23,-2
O=C(N/N=C/c1ccccn1)c1sc2ccccc2c1Cl,13*,0,nt,30,11
CCC(=O)Nc1ccc2c(c1)OC[C@@H](C)N(S(=O)(=O)c1cn(C)cn1)C[C@@H](C)[C@H](OC)CN(C)C2=O,nt,nt,nt,0,-2
CCN(CC)C(=O)CSc1nc2ccc(NC(=O)CSc3nccn3C)cc2s1,-2,5,25,78*,-10
CCN1C(=O)c2ccc(C(=O)O)cc2C1=O,-1,nt,4,-5,3
Cc1nc(NCCc2ccccc2)sc1C(=O)N(C)C,1,8,41,41*,4
CCNC(=O)C[C@@H]1C=C[C@@H](NC(=O)NC2CCCCC2)[C@H](CO)O1,nt,nt,nt,-6,8
O=C(NC1CCCCC1)c1cc(-c2cccs2)on1,4,37*,?,45*,-30
COC(=O)C[C@H]1CC[C@H]2[C@@H](COc3ccc(NS(=O)(=O)c4cccc(F)c4)cc3C(=O)N2C)O1,nt,nt,nt,-7,-13
COc1ccc(-c2nnc(-c3ccc(C)cc3)o2)cc1,5,35*,54,24,4
CC(C)(C)N=Cc1cc(-c2ccccc2)sc1O,1,63*,nt,74*,-11
C[C@H]1CCCCO[C@@H](CN(C)C(=O)Nc2ccc3c(c2)OCO3)[C@@H](C)CN([C@@H](C)CO)C(=O)c2cc(NS(=O)(=O)c3ccc(F)cc3)ccc2O1,nt,nt,nt,0,62
O=C(CNC(=O)c1cnccc1C(F)(F)F)c1cccc(Cl)c1,-1,-2,5,-4,78*
COc1ccc(/C=C(/NC(=O)c2cccs2)C(=O)NCc2ccco2)cc1OC,-1,-2,-5,-2,25
CN(C)CCCNC(=O)C[C@H]1CC[C@@H]2[C@@H](COc3ccc(NC(=O)c4ccc5c(c4)OCO5)cc3C(=O)N2C)O1,nt,nt,nt,15,10
COc1ccc(NC(=O)c2ccc(-c3ccc(C(C)=O)cc3)o2)cn1,1,10,35,45*,-25
CCCn1c(=S)[nH]c2cc(C(=O)N3CCN(C(=O)OCC)CC3)ccc2c1=O,-1,-1,-1,-4,9
Cc1cccc(NC(=O)c2ccccc2O)c1C,3,23,25,nt,nt
c1ccc(OCCSc2nc3ccccc3o2)cc1,3,nt,50,87*,1
CC1=NN(C(N)=S)C(=O)C1N=Nc1ccc(F)cc1 (configuration not stated),2,21,63,68*,-12
CC1CCC(NC(=O)c2ccc(NS(=O)(=O)c3ccc4[nH]c(=O)[nH]c4c3)cc2)CC1 (configuration not stated),5,23,98*,nt,nt
C[C@H]1CN([C@@H](C)CO)C(=O)Cc2cc(NC(=O)Nc3ccc(C(F)(F)F)cc3)ccc2O[C@H]1CN(C)C(=O)Nc1ccc(F)cc1,nt,nt,nt,1,83*
CN(C)c1ccc(/C=N/NC(=O)c2cc(=O)[nH]c3ccccc23)cc1,2,-4,7,-7,-14
CCNC(=S)Nc1ccc2c(c1)oc1ccccc12,4,38*,?,63*,-18
SMILES,FXN GAA850 act,Wnt act,MITF act,esBAF inh,Statin myotox sup
O=C(C[C@H]1CC[C@H]2NC[C@H](O)COC[C@@H]2O1)NC1Cc2ccccc2C1,nt,nt,nt,-3,6
CC(c1ccco1)N(C(=O)COc1ccc(Cl)cc1Cl)c1ccccn1 (configuration not stated),0,18,105*,27,14
O=C(c1ccc2c(=O)n(Cc3ccccc3)c(=S)[nH]c2c1)N1CCOCC1,0,-2,-12,-4,3
Clc1cccc(/C=N/Nc2ncnc3ccccc23)c1,4,nt,nt,53*,-10
Cc1oncc1C(=O)Nc1ccc2ccccc2c1,1,10,22,10,4
C[C@@H]1CN([C@@H](C)CO)C(=O)Cc2cc(NC(=O)Nc3ccc(F)cc3)ccc2O[C@@H]1CN(C)Cc1ccc(Cl)c(Cl)c1,-3,-21,-22,1,108*
Cn1cc(-c2coc3c(C(=O)Nc4ccccc4)cccc23)cn1,0,4,nt,8,-15
N#CCc1nc(CSc2nc3ccccc3o2)cs1,2,-3,55,102*,11
CCOC(=O)C1(Cc2cccc(OC)c2)CCCN(C(=O)c2ccc(OC)o2)C1 (configuration not stated),3,?,88*,80*,-1
c1cc2c(cc1Nc1nc(-c3ccc4c(c3)OCO4)cs1)OCCO2,-4,nt,nt,21,2
CC(C(=O)N1CCOCC1)N1C(=O)c2cccc3cccc(c23)C1=O (configuration not stated),3,33*,-10,nt,nt
C[C@@H]1CN([C@@H](C)CO)C(=O)c2cc(-c3cccnc3)cnc2O[C@H]1CN(C)C(=O)C1CCCCC1,nt,nt,nt,0,19
COc1ccc(-c2noc(CCCCC(=O)N3CCN(c4cc(C)ccc4C)CC3)n2)cc1,-9,-3,-50,-74,-28

# Screens from PubChem BioAssay.
